Compound activity from PubChem.
aSyn yeast inh = qHTS of alpha-syn Inhibitors; Yeast expressing alpha-synuclein, growth rescue, BacTiter-Glo, 24 h; AID 652106, 2013; actives 0.14% (n = 370,000); Potency, µM (doses to about 46.1 µM), actives largely listed as activators; also: nearly all actives have a fitted effect of over 65% in size
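Galactose-induced alpha-syn yeast (OD600=0.02, raffinose-pregrown) + pinned cpd, 24 hr, 30 deg C; growth by BacTiter-Glo luminescence. Growth restoration scores as activation.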
FUS yeast rescue = qHTS for Suppressors of FUS Proteinopathy: Primary screen using FUS-linked yeast assay. S. cerevisiae FUS-expressing, growth rescue, OD600, 24 h. Potency, µM (top dose mostly 76.6 µM), most hits filed as activators. actives 0.24% (n = 390,000). AID 1347120, 2019; also: nearly all actives have a fitted effect of over 55% in size
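Absorbance at 600 nm, taken 24hr after compound addition, measured rescue of FUS-yeast growth at 30C. Induction used 2% galactose with seeding at OD 0.005. Controls: CP55940 from 92uM final, DMSO only.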
Abeta rescue = qHTS for compounds that reverse cellular toxicity of Amyloid beta (A-beta) peptide in yeast: Primary Screen; yeast expressing A-beta42, growth rescue, OD600, 48 h; response scale: 0% DMSO, 100% iron-clioquinol control; Potency, µM (series often up to 46.1 µM), hits mostly activators; actives 0.063% (n = 410,000); AID 1347071, 2019; also: nearly all actives have a fitted effect of over 55% in size
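Yeast growth medium received pinned compounds, then yeast cells expressing toxic A-beta were added; plates incubated at 30 C for 48 hr. Growth read as absorbance at 600 nm, normalized to DMSO and equimolar FeCl3 plus clioquinol controls.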
TDP-43 yeast inh = qHTS of TDP-43 Inhibitors; TDP-43 expressing yeast growth rescue, BacTiter-Glo, 24 h; Potency, µM (titrated, usually from 46.1 µM), actives largely listed as activators; actives 1.8% (n = 410,000); also: nearly all actives have a fitted effect of over 50% in size
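Luminescence from BacTiter-Glo reports growth of TDP-43-expressing yeast after 24 hr at 30 deg C with compound. Cells were raffinose-pregrown to mid-log, then seeded in galactose medium at OD600=0.02.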
Each line names hits and unclear results; the compound was inactive in the other large screens; ! = not active in a repeat. An excerpt weighted towards active compounds, which were near 2.1% of everything screened. Calls follow the shape of the dose curve; as a rule, active = well fitted curve in the direction sought with a large enough effect; inconclusive = small, poorly fitted or top-dose-only effect, or another doubt; inactive = no such curve, though single readings can be large; an effect the other way counts as inactive or inconclusive.

CC1CCCN(S(=O)(=O)c2ccc(NC(=O)CN3C(=O)NC(C)(c4ccccc4)C3=O)cc2)C1 (stereo unspecified)	FUS yeast rescue 28µM
O=C(N/N=C/c1ccccc1C(=O)O)c1ccccc1Br	none
CCCCCOc1ccc(OC(=O)c2ccncc2)cc1	TDP-43 yeast inh 35.5µM
Cc1ccc(CCNC(=O)c2oc(=O)c3ccccc3c2-c2ccc(C)cc2)cc1	FUS yeast rescue inconclusive, TDP-43 yeast inh inconclusive (no result: aSyn yeast inh)
O=S(=O)(c1ccccc1Cl)N1CCCC1c1nc(-c2ccccc2Cl)no1 (stereo unspecified)	TDP-43 yeast inh 14µM
CC1(Cc2ccc(Cl)c(Cl)c2)C(=O)Nc2c(Cl)ccc(Cl)c21 (stereo unspecified)	aSyn yeast inh inconclusive
O=C(O/N=C(\c1ccccc1)c1ccncc1)c1ccccc1Cl	aSyn yeast inh inconclusive, TDP-43 yeast inh 3.98µM
Cc1nc(N2CCN(c3ccccc3O)CC2)c2c(-c3ccccc3)csc2n1	TDP-43 yeast inh inconclusive
Cc1ccc2c(C(=O)CNC3=NCCS3)c(C)[nH]c2c1	none (no result: FUS yeast rescue, Abeta rescue, TDP-43 yeast inh)
CSc1ccc(-c2cc3c(c4c2ccn4C)C2CCC3C2)cc1 (stereo unspecified)	none
CCSc1nnc(-c2cccnc2)n1-c1ccc(Cl)c(C)c1	none
COc1ccccc1N(CC(=O)Nc1ccc(Cc2ccncc2)cc1)S(=O)(=O)c1ccccc1	none
CC(Cc1cccs1)NC(=S)Nc1ccccc1 (stereo unspecified)	Abeta rescue 11µM
S=C(NCCSCc1ccc(Cl)c(Cl)c1)Nc1ccccc1	TDP-43 yeast inh 11µM
Cc1ccc(OCc2nc(C#N)c(NCc3ccco3)o2)cc1	TDP-43 yeast inh 11µM
C/C(=N\NC(=O)Cc1cccc2ccccc12)c1ccncc1	none
CC(=NNC(=S)N1CC2CCC(CC2)C1)c1cnccn1	TDP-43 yeast inh inconclusive (no result: FUS yeast rescue)
Cc1nc(SCC(=O)Nc2cccc(S(=O)(=O)N3CCOCC3)c2)nc(C)c1C	none
O=C(N/N=C\c1coc2ccccc2c1=O)c1ccco1	none
CCOc1ccccc1OCCCC(=O)N1CCN(S(=O)(=O)c2cc(F)ccc2F)CC1	FUS yeast rescue inconclusive, TDP-43 yeast inh inconclusive
O=C(Nc1ccccc1C(=O)O)c1cccc(NC(=O)c2ccco2)c1	none
COc1ccc(Nc2cnn(-c3nc4ccccc4s3)c(=O)c2Cl)cc1	TDP-43 yeast inh 8.91µM (no result: FUS yeast rescue)
COc1ccc(NS(=O)(=O)c2ccc(NS(C)(=O)=O)cc2)cc1	none
CCOC(=O)c1ccc2[nH]c3c(c2c1)CCCC3	TDP-43 yeast inh 25µM
O=S(=O)(Nc1ccc(C(O)(C(F)(F)F)C(F)(F)F)cc1)c1ccc(Cl)c2nonc12	TDP-43 yeast inh 20µM
Nc1ccccc1Sc1ccccc1[N+](=O)[O-]	TDP-43 yeast inh 18µM (no result: FUS yeast rescue)
O=c1c(Cl)c(Nc2cccc(Cl)c2)cnn1-c1nc2ccccc2s1	none
Cc1cc2ncn(-c3ncnc4scc(-c5ccccc5)c34)c2cc1C	TDP-43 yeast inh 8.9µM (no result: FUS yeast rescue)
O=C(O)c1ccc(N2C(=O)CSC2=S)cc1	aSyn yeast inh 10µM, TDP-43 yeast inh inconclusive
Cc1ccccc1OCC(=O)NNC(=O)C1CCN(c2ncnc3sc(C)c(C)c23)CC1	none
CC(=O)c1ccc(-c2cnc3c(NC=O)cc(-c4ccccc4Oc4ccccc4)cn23)cc1	FUS yeast rescue 25µM, TDP-43 yeast inh inconclusive
COCCN1CC(=O)N(c2cccc(C)c2C)C(c2ccc(Cl)cc2)C1=O (stereo unspecified)	none
CCCCn1nnnc1C(c1ccccc1)N1CCN(c2ccccc2)CC1 (stereo unspecified)	none
CCCCNC(=O)CCC(=O)NNc1nc2ccccc2c2nc(-c3ccccc3)nn12	none
Cc1ccc(OCc2nc(-c3ccccn3)n[nH]2)cc1	aSyn yeast inh inconclusive, Abeta rescue inconclusive, TDP-43 yeast inh 13µM
Cc1ccc(CCNC(=O)C2CCCN(S(=O)(=O)c3c(C)noc3C)C2)cc1 (stereo unspecified)	none
CC(C)Cn1c(SCC(=O)Nc2cccc(S(N)(=O)=O)c2)nc2ccccc2c1=O	none
Cc1cc(Nc2cccc(C(F)(F)F)c2)nc2ccc(NC(=O)c3cccnc3)cc12	FUS yeast rescue inconclusive, TDP-43 yeast inh inconclusive (no result: aSyn yeast inh)
Brc1ccc(Nc2c3c(nc4nncn24)CCC3)cc1	TDP-43 yeast inh 13µM (no result: aSyn yeast inh)
O=c1c2ccc([N+](=O)[O-])cc2ncn1CCOc1cccc(Br)c1	none
O=C(c1ccco1)N1CCN(C(=O)c2ccc(-c3ccc(Cl)cc3)o2)CC1	TDP-43 yeast inh 22µM
CCC(=O)N1N=C(c2ccc(C)o2)CC1c1ccc(OC)cc1 (stereo unspecified)	none
Cc1ccc(-c2cc(N)n[nH]2)cc1	FUS yeast rescue 28µM
COc1cc(N=Nc2ccc(Br)cc2)cc(C=O)c1O	TDP-43 yeast inh 13µM
CC(C)C(=O)Nc1ccc(C(=O)N/N=C/C2CC3C=CC2C3)cc1 (stereo unspecified)	FUS yeast rescue inconclusive
COc1ccc(CNC(=O)c2cc(Nc3ccc(OC)cc3OC)nc3ccccc23)cc1	none (no result: aSyn yeast inh)
Cc1cccc(N2C(=O)C(Oc3ccc(Cl)cc3Cl)C2C=O)c1C (stereo unspecified)	TDP-43 yeast inh 15.8µM (no result: FUS yeast rescue)
CCCCNC(=S)N(C)/N=C/c1ccc(F)cc1	TDP-43 yeast inh 11µM (no result: FUS yeast rescue)
CCN(CC)C(=O)Cn1cc(SCC(=O)Nc2cc(C)on2)c2ccccc21	none
COc1cccc(Cn2c(C(C)n3c(-c4cnccn4)nc4ccccc43)nc3ccccc32)c1 (stereo unspecified)	aSyn yeast inh inconclusive, FUS yeast rescue inconclusive, TDP-43 yeast inh 14µM
Cc1ccc(-c2csc(CC(N)=O)n2)cc1	none
CN(Cc1cnc2nc(N)nc(N)c2n1)c1ccc(C(=O)NC(CCC(=O)O)C(=O)O)cc1C(F)(F)F (stereo unspecified)	none (no result: FUS yeast rescue)
CC(C)(C)OC(=O)NCCCCCc1nnc(SCc2cccc(F)c2)o1	TDP-43 yeast inh 25.1µM
Cc1ccc(CNc2nc3c([nH]2)c(=O)n(C)c(=O)n3C)cc1	none
CC1CCN(S(=O)(=O)c2ccc3c(c2)CC(C)N3C(=O)C2CCC2)CC1 (stereo unspecified)	FUS yeast rescue inconclusive, TDP-43 yeast inh 17.8µM (no result: Abeta rescue)
Cc1cccc(C(=O)O/N=C(/c2ccccc2)c2ccncc2)c1	aSyn yeast inh inconclusive, TDP-43 yeast inh 7.08µM
N#Cc1c(-c2cccc([N+](=O)[O-])c2)nc2n(c1=O)CCS2	Abeta rescue inconclusive, TDP-43 yeast inh 11.2µM
Cc1ccccc1-c1nc(CS(=O)(=O)CC(=O)N2CCN(c3ccccc3)CC2)c(C)o1	TDP-43 yeast inh 13µM (no result: aSyn yeast inh)
CCOC(=O)c1c(NC(C)=O)sc2c(O)c(Br)cc(Br)c12	TDP-43 yeast inh 13µM (no result: FUS yeast rescue)
CCCCc1ccc(NC(=O)CC(C)(C)C)cc1	TDP-43 yeast inh 20µM
COCc1nnc(NC(=O)c2ccc(S(=O)(=O)N3CCCc4ccccc43)cc2)o1	aSyn yeast inh inconclusive, FUS yeast rescue inconclusive, TDP-43 yeast inh inconclusive
Cn1ccc2c(-c3ccc(CO)cc3)cc3c(c21)C1CCC3C1 (stereo unspecified)	FUS yeast rescue inconclusive, TDP-43 yeast inh 35.5µM
O=C(NCc1cccc(Br)c1)c1cc(-c2ccccc2)nn1CC1CC(c2cccc([N+](=O)[O-])c2)=NO1 (stereo unspecified)	FUS yeast rescue 32µM
